# Test results published in PubChem BioAssay (NCI).
# This is part of a sample that, as a whole, favours compounds with a hit. Of some 83,000 tested, about 20% had one in any assay.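 Growth was measured after 48 h exposure to one concentration of compound in 96-well plates. Values under 10 count as active.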 Values without a mark were called inactive. Activity calls are given as the source filed them.
# Tests used:
# Test in all cases: NCI-60 one-dose screen, 48 h (100 = growth as untreated, 0 = no growth, -100 = all killed)
# Settings in all cases: 10 µM unless noted
# HCT-15 colon = test system: HCT-15 colon
# HT29 colon = test system: HT29 colon
# SNB-19 CNS = test system: SNB-19 CNS
# U251 CNS = test system: U251 CNS
# PC-3 prostate = test system: PC-3 prostate
# SK-MEL-5 melanoma = test system: SK-MEL-5 melanoma
# UACC-62 melanoma = test system: UACC-62 melanoma
# LOX IMVI melanoma = test system: LOX IMVI melanoma
# SK-MEL-28 melanoma = test system: SK-MEL-28 melanoma
# SK-MEL-2 melanoma = test system: SK-MEL-2 melanoma
# EKVX NSCLC = test system: EKVX NSCLC
# SN12C renal = test system: SN12C renal
# UO-31 renal = test system: UO-31 renal
# TK-10 renal = test system: TK-10 renal
# ACHN renal = test system: ACHN renal
# CAKI-1 renal = test system: CAKI-1 renal
# A498 renal = test system: A498 renal
# CCRF-CEM leukemia = test system: CCRF-CEM leukemia
# MOLT-4 leukemia = test system: MOLT-4 leukemia
# SNB-75 CNS = test system: SNB-75 CNS
SMILES,growth (HCT-15 colon),growth (HT29 colon),growth (SNB-19 CNS),growth (U251 CNS),growth (PC-3 prostate),growth (SK-MEL-5 melanoma),growth (UACC-62 melanoma),growth (LOX IMVI melanoma),growth (SK-MEL-28 melanoma),growth (SK-MEL-2 melanoma) [%],growth (EKVX NSCLC),growth (SN12C renal),growth (UO-31 renal),growth (TK-10 renal),growth (ACHN renal),growth (CAKI-1 renal),growth (A498 renal),growth (CCRF-CEM leukemia),growth (MOLT-4 leukemia),growth (SNB-75 CNS) [%]
O=C1Nc2ccccc2/C1=C/c1cccn1CCCCCCn1c2ccccc2c(=O)c2ccccc21,23%,92.9%,97.1%,92.4%,40.1%,34.7%,50.3%,91.2%,111%,86.3,65.3%,93.6%,56.2%,78.7%,89.7%,72.6%,103%,49.8%,50.9%,–
CCOC(=O)c1cc(C(=O)c2cc(OC)cc(OC)c2)n2ncccc12,21.5%,7.23% (active),47.1%,24.7%,36.2%,26%,26.2%,39.7%,71.2%,19.3,49.7%,–,47.8%,63.9%,53.2%,34.1%,-3.04% (active),24%,32.6%,–
Cc1nc2c(c(-c3ccccc3)n1)Cc1c(ccc3ccccc13)O2,107%,89.1%,110%,102%,87.5%,70.8%,83.8%,91.5%,107%,112,128%,102%,69.8%,106%,90.8%,109%,79.1%,96.5%,97%,–
Nc1c(C(=O)c2ccc(Cl)cc2)sc(Nc2ccccc2)c1-c1nc2ccccc2s1,39.7%,17.9%,62.1%,4.94% (active),10.3%,55.1%,7.88% (active),17.8%,42.6%,38.5,59.9%,82.6%,19.3%,-13.3% (active),26.2%,25.2%,46.2%,60.3%,76.5%,–
O=C(CN1C(=O)c2ccccc2S1(=O)=O)Nc1nc(-c2cc3ccccc3oc2=O)cs1,108%,103%,101%,99.2%,97.7%,99.1%,97.8%,99.5%,107%,107,102%,97.2%,91%,137%,103%,100%,98%,104%,110%,–
O=CN1N=C(c2cccc(Nc3ccncc3)c2)CC1c1ccc2c(c1)OCO2 (centres undefined),95.7%,69.8%,99.7%,94.8%,84.9%,91.8%,99.6%,95.3%,97.7%,85.5,67.6%,99.3%,86.9%,109%,97.2%,80.7%,96.5%,86.1%,92.3%,–
CC(=O)OCC(=O)O[C@@H]1C[C@]2(C(C)C)O[C@@]1(C)[C@@H]1CC[C@@H](C)[C@H]1[C@@H]2OC(=O)/C=C/c1ccccc1,81.4%,82.3%,86.6%,74.7%,58.6%,74.4%,81%,90.2%,102%,–,68.9%,–,-83.3% (active),81.1%,-4.65% (active),-2.07% (active),-92.5% (active),70.7%,74.5%,62.3
COc1ccc(S(=O)(=O)NC2c3ccccc3CC2O)cc1OC (centres undefined),102%,107%,98.6%,102%,97.8%,103%,96.2%,102%,114%,104,103%,96.1%,78.8%,112%,105%,102%,92.7%,101%,103%,–
CCOC(=O)c1c2c(n3ccc(NC(=O)CCN4CCCC4)cc13)C(=O)c1ncccc1C2=O,-78.1% (active),-52.8% (active),-55.4% (active),-88.5% (active),-11.7% (active),68.6%,-12.4% (active),-73% (active),96.4%,93.9,-49.2% (active),-63.5% (active),16.9%,-92.2% (active),13.6%,9.9% (active),46.3%,-36.4% (active),-23% (active),–
COC12C=C/C(=C(/C(=O)OCc3ccccn3)C(=O)CCCCCCCCC3(OC)C=C/C(=C(/C(=O)OCc4ccccn4)C(=O)CCCCCCCC1)O3)O2,-37.5% (active),3.23% (active),12.5%,-25.6% (active),-37.4% (active),-83.3% (active),-52.5% (active),-69.6% (active),-11.1% (active),10.8,-9.9% (active),-22.2% (active),-45.7% (active),4.32% (active),-14.9% (active),-4.53% (active),-86.3% (active),0.645% (active),0.868% (active),–
CO[C@H]1/C=C/O[C@@]2(C)Oc3c(C)c(O)c4c(O)c(c5c(nc6cc(C)ccn65)c4c3C2=O)NC(=O)/C(C)=C\C=C\[C@H](C)[C@H](O)[C@@H](C)C(O)[C@@H](C)[C@H](OC(C)=O)[C@@H]1C (some centres undefined),103%,96.7%,99.9%,98.2%,90.4%,103%,98%,95.9%,104%,93.1,101%,98.6%,76.3%,102%,99.5%,94.6%,134%,101%,89.8%,–
COC(=O)c1c(C(=O)OC)c2ccc3c4ncccc4ccc3n2c1C(=O)c1ccc(C)cc1,91.1%,95.1%,98.1%,98.9%,86.6%,83.7%,84.8%,88%,95.1%,83.2,83.2%,100%,74.3%,93.4%,77.1%,83.9%,92.8%,71.2%,–,–
Cc1cccc(C)c1NC(=O)Nc1ccccc1,25.5%,27.3%,90.8%,77.4%,70.7%,101%,71.6%,69.8%,108%,–,121%,–,80.7%,96.7%,4.67% (active),54.3%,109%,83.1%,81.7%,108
C/C=C(/C)C(=O)O[C@@H]1CC(C)(C)CC2C34OC(=O)[C@@]21CC[C@@]3(C)[C@]1(C)CCC2C(C)(C)C(=O)CC[C@]2(C)C1C[C@@H]4O (some centres undefined),38.4%,65.1%,78.6%,46.9%,25.4%,27.8%,55.3%,33.5%,75.8%,80.3,50.1%,83.7%,67.8%,73.2%,85.9%,59.6%,69.3%,36.3%,24.2%,–
Nc1nc(N)c2c(n1)NC(c1ccc3c(c1)OCO3)CC(c1cccc(Nc3ccncc3)c1)=N2 (centres undefined),98.4%,61.3%,94.5%,80.8%,50.8%,90%,87.6%,48.5%,108%,86,89.1%,94.6%,96.1%,99.6%,110%,78.8%,93%,70%,71.2%,–
O=c1c(Cc2ccc(F)cc2)cc(-c2ccccc2)nn1C/C(=N/O)c1ccccc1,44.5%,20.3%,58.3%,34.5%,25.9%,36.6%,33.6%,53.1%,62%,36.8,29.1%,17.2%,–,63.5%,40.3%,47%,9.7% (active),34.6%,16.1%,–
